Assay results from the supplement of paper PMC6555819.

Assays:
Assay in all cases: PBM binding z-score (relative to random genomic background probes); higher = stronger binding; sequences stand for … in GC…GCGATTGACAGCGTAGAATGAAGG
[1] = test system: FXR:RXRa (NR concentration 270 nM, RXRa partner concentration 90 nM)
Procedure, shortened: (§1)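 Binding buffer was PBS pH 7.4 with 2% milk, 0.02% Triton X-100, 1 mM DTT, 0.2 mg/mL BSA and 0.4 mg/ml salmon testes DNA. In it, ligand-free nuclear receptor dimers were incubated 1 h on custom Agilent 4×180K protein-binding microarrays carrying double-stranded probes. Antibodies against each partner (one per run) detected binding, and z-scores were calculated against random background probes after regression normalization of scanned fluorescence.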

[2] = test system: LXRa:RXRa (NR concentration 270 nM, RXRa partner concentration 90 nM)
Procedure, shortened: as §1

[3] = test system: LXRa homodimer (NR concentration 270 nM)
Procedure, shortened: as §1

[4] = test system: LXRb:RXRa (NR concentration 270 nM, RXRa partner concentration 90 nM)
Procedure, shortened: as §1

[5] = test system: LXRb homodimer (NR concentration 270 nM)
Procedure, shortened: as §1

[6] = test system: PPARa:RXRa (NR concentration 270 nM, RXRa partner concentration 90 nM)
Procedure, shortened: as §1

[7] = test system: PPARg:RXRa (NR concentration 180 nM, RXRa partner concentration 90 nM)
Procedure, shortened: as §1

[8] = test system: PPARg:RXRa 270nM:90nM, anti-RXR (NR concentration 270 nM, RXRa partner concentration 90 nM)
Procedure, shortened: as §1

[9] = test system: PPARg:RXRa 30nM:10nM, anti-RXR (NR concentration 30 nM, RXRa partner concentration 10 nM)
Procedure, shortened: as §1

[10] = test system: PPARg:RXRa 90nM:30nM, anti-RXR (NR concentration 90 nM, RXRa partner concentration 30 nM)
Procedure, shortened: as §1

[11] = test system: PPARg:RXRa DBDmut IVT, anti-RXR (DBD mutation: RXRa K156A/R161A, NR concentration 270 nM, RXRa partner concentration 90 nM)
Procedure, shortened: as §1

[12] = test system: PPARg:RXRa IVT, anti-PPARg (NR concentration 270 nM, RXRa partner concentration 90 nM)
Procedure, shortened: as §1

[13] = test system: PPARg DBDmut:RXRa IVT, anti-PPARg (DBD mutation: PPARg1 K132A/R137A, NR concentration 270 nM, RXRa partner concentration 90 nM)
Procedure, shortened: as §1

[14] = test system: PPARg DBDmut IVT, anti-PPARg (DBD mutation: PPARg1 K132A/R137A, NR concentration 270 nM)
Procedure, shortened: as §1

[15] = test system: PPARg homodimer (NR concentration 180 nM)
Procedure, shortened: as §1

[16] = test system: PXR:RXRa (NR concentration 270 nM, RXRa partner concentration 90 nM)
Procedure, shortened: as §1

[17] = test system: PXR homodimer (NR concentration 270 nM)
Procedure, shortened: as §1

[18] = test system: RARa:RXR (NR concentration 270 nM, RXRa partner concentration 90 nM)
Procedure, shortened: as §1

[19] = test system: RARa homodimer (NR concentration 270 nM)
Procedure, shortened: as §1

[20] = test system: RARb:RXRa (NR concentration 270 nM, RXRa partner concentration 90 nM)
Procedure, shortened: as §1

| Sequence | PBM binding z-score [1] | PBM binding z-score [2] | PBM binding z-score [3] | PBM binding z-score [4] | PBM binding z-score [5] | PBM binding z-score [6] | PBM binding z-score [7] | PBM binding z-score [8] | PBM binding z-score [9] | PBM binding z-score [10] | PBM binding z-score [11] | PBM binding z-score [12] | PBM binding z-score [13] | PBM binding z-score [14] | PBM binding z-score [15] | PBM binding z-score [16] | PBM binding z-score [17] | PBM binding z-score [18] | PBM binding z-score [19] | PBM binding z-score [20] |
| --- | --- | --- | --- | --- | --- | --- | --- | --- | --- | --- | --- | --- | --- | --- | --- | --- | --- | --- | --- | --- |
| GCTCGGACGACAAGGTCAGAGCTTTGTCCGTAGA | 1.39 | 1.19 | -0.78 | 0.912 | -1.26 | 2 | 0.028 | 0.343 | -0.807 | -0.125 | -0.353 | -0.175 | -1.38 | -1.46 | 0.248 | 1.73 | -0.194 | 2.24 | -0.933 | 2.84 |
| ACATGTAGGTTACATCCGGGTCATTCAGGCTATG | 2.53 | 4.55 | 1.49 | 3.15 | 1.14 | 4.15 | 4.27 | 3.99 | 1.47 | 2.91 | 6.27 | 6.09 | 4.52 | 4.01 | 3.27 | 3.95 | 2.86 | 3.98 | 0.622 | 2.43 |
| GCTGCTAGGGCAGGTTGGTCAGCTAACGGGTACG | -0.531 | -0.752 | -0.652 | -1.01 | -0.94 | -0.594 | -0.438 | -0.678 | -1.11 | -1.1 | 0.814 | 0.109 | -1.41 | -2.26 | -0.535 | -0.732 | -0.597 | -0.985 | -1.07 | 1.16 |
| TCAAGTAGGTTAGTCGGGGCATTCAGCCAACATA | 0.926 | 0.645 | 0.0892 | 1.03 | 0.134 | 1.68 | 1.07 | 2.48 | 3.63 | 3.14 | 4.81 | 4.14 | 0.386 | 1.15 | 1.35 | 0.801 | 0.708 | 0.739 | 0.814 | 0.917 |
| TCTGCTCGGTCAGTTGGTCAGCTAACGAGCTGCC | -0.211 | -0.247 | -0.549 | -0.506 | 0.134 | -0.00259 | -1.22 | 0.38 | 0.881 | 0.52 | 0.685 | 0.74 | -0.215 | 0.0745 | -0.826 | -0.447 | -1.11 | -0.352 | -1.55 | 1.73 |
| CAAACTAGGTCAAGGTCAAAGGCGGTTTGTGCCA | 6.43 | 5.36 | 3.25 | 4.34 | 1.01 | 5.91 | 9.82 | 8.02 | 6.66 | 8.34 | 8.62 | 8.69 | 1.56 | 1.08 | 4.11 | 4.86 | 2.19 | 5.36 | 1.25 | 5.02 |
| GCTCGGAGGACAAGGTCAGAACTTTGTCCGTAGA | 1.86 | 1.64 | -0.253 | 1.31 | -0.462 | 2.22 | 0.592 | 1.57 | 0.0801 | 0.802 | -0.664 | 0.754 | -0.824 | -0.981 | 0.718 | 1.87 | -0.398 | 2 | -0.812 | 3.2 |
